{"source": "PubChem BioAssay (Tox21)", "note": "Records with an inconclusive call do not appear. Values without a mark were called inactive. The source made the active and inactive calls. Calls come from the whole dose curve; as a rule, active = well fitted activation curve with a large enough effect in the repeat runs; inconclusive = weak or mixed curves; inactive = flat fitted curve, though single readings scatter. % is set by controls: 0 for no effect and ±100 for the full control effect; potency is the fitted concentration of half-maximal effect.", "data": [{"test": "A CellTox Green Cytotoxicity Assay to monitor cytotoxicity in HepG2 cells - 40 hour (AID 1224879); note: nearly all actives have a fitted effect of over 40% in size", "conditions": "CellTox Green fluorescence; series mostly up to 76.8 µM; cytotoxicity increase: at the top concentration", "text": "National Center for Advancing Translational Sciences [NCATS]\nNIH Chemical Genomics Center [NCGC]\nU.S. Environmental Protection Agency [EPA]\nNational Institutes of Environmental Health Sciences [NIEHS]\nNational Toxicology Program [NTP]\nCell-based models are critical for drug discovery. Determining the natural cytotoxic effects resulting from test compounds is an essential research activity. A CellTox Green Cytotoxicity Assay to monitor cytotoxicity in real time of continues cell culture during 40 hours of the compound treatment was used to screen Tox21 10K library compounds in HepG2 cells. CellTox Green Cytotoxicity Assay is a nonlytic, homogeneous, biofluorescent method to measure cytotoxicity in cell culture after experimental manipulation. The assay system uses a proprietary asymmetric cyanine dye that is excluded from viable cells but preferentially stains the dead cell's DNA. […] Viable cells produce no appreciable increases in fluorescence. Therefore, the fluorescence signal produced by the binding interaction with dead cell DNA is proportional to cytotoxicity.\nThe mixture of HepG2 cell suspension and reagents were dispensed at 600cells/6 ul/well in 1536-well tissue culture treated black solid bottom plates using a Multidrop dispenser. After the assay plates were incubated at a 37 C/5% CO2 incubator for 5 hours, 23 nL of compounds dissolved in DMSO, positive and negative controls was transferred to the assay plate by a pintool work station. The plates were incubated at 37 C for 40 hours. The fluorescence intensity were measured at 0h, 8h, 16h, 24h, 32h and 40h time points using ViewLux plate reader during compound treatment.", "values": [{"smiles": "COc1ccc(Cl)cc1C", "cytotoxicity increase": "-1.89%"}, {"smiles": "CC(CC(=O)Cl)CC(C)(C)C", "note": "(stereo not given)", "cytotoxicity increase": "-0.0964%"}, {"smiles": "N[C@H]1C(O)O[C@H](CO)[C@@H](O)[C@@H]1O", "note": "(stereo not given in full)", "cytotoxicity increase": "1.72% [at 35.3 µM]"}, {"smiles": "C[C@@H](CN1CC(=O)NC(=O)C1)N1CC(=O)NC(=O)C1", "cytotoxicity increase": "13.8% [at 35.3 µM]"}, {"smiles": "C=C(C)C(=O)OCCOC1CC2CC1C1C=CCC21", "note": "(stereo not given)", "cytotoxicity increase": "-4.12%"}, {"smiles": "CC(O)CCCCn1c(=O)c2c(ncn2C)n(C)c1=O", "note": "(stereo not given)", "cytotoxicity increase": "-0.103% [at 35.3 µM]"}, {"smiles": "CCN(CC)CC", "cytotoxicity increase": "-4.78%"}, {"smiles": "CCCCCCCOC(C)=O", "cytotoxicity increase": "-1.24%"}, {"smiles": "Cc1ccc(Br)cc1", "cytotoxicity increase": "3.66%"}, {"smiles": "CO/N=C(\\C(=O)O)c1csc(NC(=O)CCl)n1", "cytotoxicity increase": "-7.59% [at 35.3 µM]"}, {"smiles": "CC(C)(C)OC=O", "cytotoxicity increase": "-5.44%"}, {"smiles": "Cc1ccc(O)c([N+](=O)[O-])c1", "cytotoxicity increase": "-0.193%"}, {"smiles": "CC(C)(Sc1cc(C(C)(C)C)c(O)c(C(C)(C)C)c1)Sc1cc(C(C)(C)C)c(O)c(C(C)(C)C)c1", "cytotoxicity increase": "-10.3% [at 35.3 µM]"}, {"smiles": "CC(C)(C)OC(=O)c1ccccc1C(=O)O", "cytotoxicity increase": "12.1%"}, {"smiles": "CCOC(=O)c1ccc(N(C)C)cc1", "cytotoxicity increase": "-5.12%"}, {"smiles": "COc1ccc2cc(CCC(C)=O)ccc2c1", "cytotoxicity increase": "-4.93% [at 35.3 µM]"}, {"smiles": "CCNC(=O)C(C)OC(=O)Nc1ccccc1", "note": "(stereo not given)", "cytotoxicity increase": "-4.17%"}, {"smiles": "CCCCOCCCC", "cytotoxicity increase": "11.2%"}, {"smiles": "Nc1nc(Cl)cc(Cl)n1", "cytotoxicity increase": "8.39%"}, {"smiles": "Nc1ccc(C(=O)NCC(=O)O)cc1", "cytotoxicity increase": "-22% [at 35.3 µM]"}, {"smiles": "Cc1ccc(NC(N)=O)cc1", "cytotoxicity increase": "-2.3%"}, {"smiles": "CN1C(CCl)Nc2cc(Cl)c(S(N)(=O)=O)cc2S1(=O)=O", "note": "(stereo not given)", "cytotoxicity increase": "-13% [at 35.3 µM]"}, {"smiles": "CC(C)(C)NCC(O)COc1cccc2c1CCC(=O)N2", "note": "(stereo not given)", "cytotoxicity increase": "-15.9% [at 35.3 µM]"}, {"smiles": "CCCCC(CC)CCC(CC(C)C)OS(=O)(=O)O", "note": "(stereo not given)", "cytotoxicity increase": "-4.72%"}, {"smiles": "CC1(C)S[C@@H]2[C@H](NC(=O)Cc3ccccc3)C(=O)N2[C@H]1C(=O)O", "note": "(tested in a mixture with another compound)", "cytotoxicity increase": "-14.7% [at 35.3 µM]"}, {"smiles": "CNCCc1ccccn1", "cytotoxicity increase": "-18.1% [at 35.3 µM]"}, {"smiles": "CC(C)OCCO", "cytotoxicity increase": "-5.79%"}, {"smiles": "CC(=O)OC1CCC(C(C)(C)C)CC1", "note": "(stereo not given)", "cytotoxicity increase": "-0.894%"}, {"smiles": "Cc1cc(O)c(Cl)cc1C", "Potency": "49 µM (active)"}, {"smiles": "CCCc1ccc(O)c(OC)c1", "cytotoxicity increase": "0.726%"}, {"smiles": "COCCCOc1cc(C[C@@H](C[C@H](N)[C@@H](O)C[C@H](C(=O)NCC(C)(C)C(N)=O)C(C)C)C(C)C)ccc1OC", "cytotoxicity increase": "-8.26% [at 35.3 µM]"}, {"smiles": "CN(C)CCc1c[nH]c2ccc(CS(=O)(=O)N3CCCC3)cc12", "cytotoxicity increase": "-11.6% [at 35.3 µM]"}, {"smiles": "C=CC(=O)CC", "cytotoxicity increase": "-7.31%"}, {"smiles": "C=CCN1CCc2nc(N)sc2CC1", "cytotoxicity increase": "0.433% [at 35.3 µM]"}, {"smiles": "C/C=C(\\C)C=O", "cytotoxicity increase": "-12.6%"}, {"smiles": "COC(=O)c1ccccc1Cl", "cytotoxicity increase": "-17.8%"}, {"smiles": "C/C(=N\\O)c1ccc(OCC(=O)N2CCCCC2)cc1", "cytotoxicity increase": "4.18% [at 35.3 µM]"}, {"smiles": "C=CCCCCCCCCOC(C)=O", "cytotoxicity increase": "4.78%"}, {"smiles": "CCC(C)(C)C", "cytotoxicity increase": "-0.686%"}, {"smiles": "O=S(=O)(O)c1cc(I)c(O)c2ncccc12", "cytotoxicity increase": "-11% [at 35.3 µM]"}]}]}
